Hits are enriched below; roughly 3.5% of the tested compounds scored in any of these assays.
Anthrax LF prot: anthrax lethal factor protease inhibition; multiplex microsphere protease cleavage assay, LF; inhibition, % at 10 µM; actives 0.12% (n = 360,000)
Target sequence (P15917 whole entry, looked up): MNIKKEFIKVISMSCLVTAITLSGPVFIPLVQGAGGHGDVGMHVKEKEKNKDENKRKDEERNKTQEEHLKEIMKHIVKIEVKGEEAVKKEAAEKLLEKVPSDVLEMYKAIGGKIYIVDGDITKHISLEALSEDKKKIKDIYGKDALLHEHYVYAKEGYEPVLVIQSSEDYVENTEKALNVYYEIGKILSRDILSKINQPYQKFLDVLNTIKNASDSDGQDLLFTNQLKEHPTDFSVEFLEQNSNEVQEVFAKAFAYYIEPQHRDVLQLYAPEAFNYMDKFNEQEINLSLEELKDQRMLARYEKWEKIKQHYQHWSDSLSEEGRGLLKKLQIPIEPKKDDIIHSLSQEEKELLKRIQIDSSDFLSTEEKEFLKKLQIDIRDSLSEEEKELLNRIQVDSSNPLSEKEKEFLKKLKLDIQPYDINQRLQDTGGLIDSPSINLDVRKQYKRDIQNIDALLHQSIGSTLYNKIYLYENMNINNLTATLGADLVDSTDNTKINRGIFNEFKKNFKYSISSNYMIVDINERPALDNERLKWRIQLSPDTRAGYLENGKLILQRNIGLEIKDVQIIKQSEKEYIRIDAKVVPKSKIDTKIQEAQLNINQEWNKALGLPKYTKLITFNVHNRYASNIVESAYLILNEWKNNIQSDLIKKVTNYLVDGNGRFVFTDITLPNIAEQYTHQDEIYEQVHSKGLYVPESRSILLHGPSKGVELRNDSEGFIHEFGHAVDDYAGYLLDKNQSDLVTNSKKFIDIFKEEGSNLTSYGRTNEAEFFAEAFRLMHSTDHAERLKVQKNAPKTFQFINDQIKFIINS
BJeLR lethal: kills HRASV12-expressing BJeLR cells; BJeLR (HRASV12) viability, CellTiter-Glo ATP luminescence, 48 h; actives 0.17% (n = 300,000); inhibition, % (test concentration not listed); AID 1554; in the data active = inhibition above about 50%; inconclusive = no clear call, values can overlap the other calls
Autofluor counter: compound fluorescence in toxin protease inhibitor counterscreen; compound autofluorescence counterscreen, microsphere flow cytometry; hits give high values; fluorescence intensity (test concentration not listed); actives 3.1% (n = 360,000); in the data active = fluorescence intensity above about 16000; inconclusive = no clear call, values can overlap the other calls
BoNT-A LC inh2: BoNT A light chain protease inhibition. multiplex microsphere protease substrate cleavage, flow cytometry. inhibition, % at 10 µM. actives 0.17% (n = 360,000). AID 588499
BoNT F protease: BoNT F light chain protease inhibition; Multiplex microsphere protease cleavage assay, flow cytometry; inhibition, % at 10 µM; actives 0.22% (n = 360,000); AID 588497; in the data active = inhibition above about 35%, passing the limit was not always enough; inconclusive = no clear call, values can overlap the other calls
BoNT-A LC CP1: BoNT/A light chain protease inhibition | AID 602139 | multiplex microsphere protease assay, flow cytometry | shares compounds with BoNT F protease | inhibition, % at 10 µM | actives 3% (n = 720); in the data active = inhibition above about 32%
BoNT-F LC CP1: inhibitors of Botulinum neurotoxin F light chain protease | shares compounds with BoNT F protease | multiplex microsphere protease cleavage assay, flow cytometry | inhibition, % at 10 µM | 720 tested, under 10 active | AID 602140; call rule not given here
Anthrax LF CP1: inhibitors of Bacillus anthracis lethal factor protease | shares compounds with BoNT F protease | multiplex microsphere protease cleavage assay, LF | inhibition, % at 10 µM | 720 tested, under 10 active | AID 602142; call rule not given here
Each line names hits and unclear results; the compound was inactive in the other large screens (follow-up assays come after a bar, where shown). Cut-off read from the data, not from the text of the source, unless noted: active = inhibition above about 30%; inconclusive = no clear call, values can overlap the other calls; inactive = below that.

CCOc1ccccc1C1C(C#N)=C(N)Oc2cc(C)n(Cc3ccccn3)c(=O)c21 (configuration not stated)	Anthrax LF prot inconclusive, Autofluor counter inconclusive, BoNT-A LC inh2 inconclusive, BoNT F protease inconclusive
Cc1ccc(CN(C(=O)c2cccs2)C2CCS(=O)(=O)C2)cc1 (configuration not stated)	none
COc1cc2nc(/C=C/c3ccc(N(C)C)cc3)sc2cc1SC	BoNT-A LC inh2 39.4 (no result: BJeLR lethal) | BoNT-A LC CP1 inactive | BoNT-F LC CP1 inactive | Anthrax LF CP1 inactive
COc1ccc(C(=O)Nc2nc(-c3ccc([N+](=O)[O-])cc3)c(-c3ccc(OC)cc3)s2)cc1	Anthrax LF prot 32.8, BoNT-A LC inh2 37.8 | BoNT-A LC CP1 inactive | BoNT-F LC CP1 inactive | Anthrax LF CP1 inactive
O=C1C(c2ccc(F)cc2)N(CC2COc3ccccc3O2)C(=O)CN1C1CCCCC1 (configuration not stated)	none
COc1cccc(-c2cnc3c(NC(C)=O)cc(-c4ccsc4)cn23)c1	none (no result: BJeLR lethal)
COc1ccc(C2=NOC(C(=O)Nc3ccc(C(C)=O)cc3)C2)cc1OC (configuration not stated)	none
O=S(=O)(c1ccc(Cl)cc1)N1CCN(c2ccccn2)CC1	BoNT F protease 47.7 | BoNT-A LC CP1 inactive | BoNT-F LC CP1 inactive | Anthrax LF CP1 inactive
CCOC(=O)C1CCN(CC(=O)c2c(C)n(C)c3ccc(OC)cc23)CC1	BoNT F protease 38.6 | BoNT-A LC CP1 inactive | BoNT-F LC CP1 inactive | Anthrax LF CP1 inactive
CCOC(=O)CCCCC(=O)c1[nH]c(=O)[nH]c1CSCCO	BoNT F protease 64.5 | BoNT-A LC CP1 inactive | BoNT-F LC CP1 inactive | Anthrax LF CP1 inactive
COc1ccc(NC(=O)C2CCCN2S(=O)(=O)c2ccc3c(c2)C(C)(C)C(=O)N3C)cc1 (configuration not stated)	none (no result: BJeLR lethal)
COc1ccc(C(=O)Nc2ncc3c(n2)CC(C)CC3=O)cc1 (configuration not stated)	none
COc1cc(C(C)=O)ccc1OCC(=O)Nc1ccc(C)c(S(=O)(=O)N2CCCCCC2)c1	none (no result: BJeLR lethal)
Cc1cnn(CCC(=O)NNC(=S)Nc2ccc(F)cc2)c1	none (no result: Anthrax LF prot, Autofluor counter, BoNT-A LC inh2, BoNT F protease)
CCCCn1c(N)c(Sc2ccc([N+](=O)[O-])cc2)c(=O)[nH]c1=O	none
CCOC(=O)CCCCC(=O)c1[nH]c(=O)[nH]c1Cn1cnc2ccccc21	none | BoNT-A LC CP1 inactive | BoNT-F LC CP1 inactive | Anthrax LF CP1 inactive
c1ccc(CCNc2ccc3ncc(-c4cccc5ccccc45)n3n2)nc1	none (no result: BJeLR lethal)
Cc1nn(-c2nnc(NC3CCCCC3)nn2)c(C)c1Br	BoNT-A LC inh2 34.7 | BoNT-A LC CP1 inactive | BoNT-F LC CP1 inactive | Anthrax LF CP1 inactive
CCC(C)NC(=O)c1cc2cc3ccc(OC)cc3nc2s1 (configuration not stated)	none | BoNT-A LC CP1 inactive | BoNT-F LC CP1 inactive | Anthrax LF CP1 inactive
O=C(CCNC(=O)c1ccccc1)NCCc1ccc(Cl)cc1	Anthrax LF prot 37.6 | BoNT-A LC CP1 inactive | BoNT-F LC CP1 inactive | Anthrax LF CP1 inactive
Cc1noc(NS(=O)(=O)c2ccc(NC(=O)CC(C)C)cc2)c1C	none
COc1ncccc1-c1cc2nc(NCCCN(C)C)n(C)c(=O)c2s1	none (no result: BJeLR lethal)
O=C(Nc1ccccc1C(=O)Nc1nncs1)c1ccccc1	BoNT F protease 39.6 | BoNT-A LC CP1 inactive | BoNT-F LC CP1 inactive | Anthrax LF CP1 inactive
O=[N+]([O-])c1cccc(S(=O)(=O)N2CCCC2)c1	none | BoNT-A LC CP1 inactive | BoNT-F LC CP1 inactive | Anthrax LF CP1 inactive
Cc1ccc(-c2csc(NC(=O)c3ccccc3F)c2C(=O)O)cc1	BoNT F protease 35.0 | BoNT-A LC CP1 inactive | BoNT-F LC CP1 inactive | Anthrax LF CP1 inactive
Cn1cccc1/C=N/NC(=O)c1cccs1	none
Cc1ccc(S(=O)(=O)NCCN2CCOCC2)s1	none
COc1ccc(CCCc2nnc(SCC(=O)Nc3nc(C)cs3)n2C)cc1	BoNT-A LC inh2 inconclusive, BoNT F protease 35.1 | BoNT-A LC CP1 inactive | BoNT-F LC CP1 inactive | Anthrax LF CP1 inactive
CSc1ccc(CN2CCC2(C)C(=O)NCc2ccc3c(c2)OCO3)cc1 (configuration not stated)	none (no result: BJeLR lethal)
Nc1c(-c2cccs2)cnn1-c1nc(-c2ccc(F)cc2)cs1	none
Cc1ccccc1NC(=O)CN(c1ccc(F)cc1)S(C)(=O)=O	BoNT F protease 42.4 | BoNT-A LC CP1 inactive | BoNT-F LC CP1 inactive | Anthrax LF CP1 inactive
CC(Sc1nccn1C)C(=O)Nc1ccc(C(N)=O)cc1 (configuration not stated)	Autofluor counter inconclusive, BoNT F protease 39.0 | BoNT-A LC CP1 inactive | BoNT-F LC CP1 inactive | Anthrax LF CP1 inactive
COc1ccc(NC(=O)c2ccco2)cc1NC(=O)c1ccco1	none
Cc1nn(CC(=O)NCCc2cccs2)c(=O)c2cc3ccccc3n12	Anthrax LF prot 33.7, BoNT-A LC inh2 38.3 | BoNT-A LC CP1 inactive | BoNT-F LC CP1 inactive | Anthrax LF CP1 inactive
O=C(c1ccccc1F)N(Cc1cccnc1)Cc1cc2cc3c(cc2[nH]c1=O)OCCO3	none
O=C([C@H]1O[C@@H](n2ccc(=O)[nH]c2=O)[C@H](O)[C@@H]1O)N1CCSC1	none (no result: BJeLR lethal)
COc1cccc(C(c2nnnn2C2CCCC2)N2CCN(C/C=C/c3ccccc3)CC2)c1OC (configuration not stated)	none (no result: BJeLR lethal)
C[C@@H]1CN([C@@H](C)CO)C(=O)c2cc(NS(C)(=O)=O)ccc2O[C@@H](C)CCCCO[C@H]1CN(C)Cc1ccc2c(c1)OCO2	none (no result: BJeLR lethal)
Clc1ccc(Cc2ccc(SCc3ccccc3)nn2)c(Cl)c1	Autofluor counter inconclusive, BoNT F protease 43.4 | BoNT-A LC CP1 inactive | BoNT-F LC CP1 inactive | Anthrax LF CP1 inactive
COc1cc2cc(CN(CCO)C(=O)c3cccs3)c(=O)[nH]c2cc1OC	none
NC(=O)c1ccc(Br)c(S(=O)(=O)N2CCCCC2)c1	BoNT-A LC inh2 35.3, BoNT F protease 42.1 | BoNT-A LC CP1 inactive | BoNT-F LC CP1 inactive | Anthrax LF CP1 inactive
O=C(CCSc1ccccn1)Nc1ccc(Br)cc1	BoNT F protease 47.2 | BoNT-A LC CP1 inactive | BoNT-F LC CP1 inactive | Anthrax LF CP1 inactive
COC(=O)CSc1nnc2n(C3CCCCC3)c(=O)c3c4c(sc3n12)CCCC4	none
O=C(Nc1nc(-c2ccccc2)c(-c2ccccc2)s1)c1ccc(S(=O)(=O)N2CCCCC2)cc1	none | BoNT-A LC CP1 inactive | BoNT-F LC CP1 inactive | Anthrax LF CP1 inactive
CC(=O)CSc1ncnc2scc(-c3ccc(F)cc3)c12	none
FC(F)(F)c1cccc(Cc2noc(CN3CCCC3)n2)c1	none
CN(CCOc1ccccc1)C(=O)c1cc([N+](=O)[O-])cc([N+](=O)[O-])c1	BoNT F protease 42.3 | BoNT-A LC CP1 inactive | BoNT-F LC CP1 inactive | Anthrax LF CP1 inactive
Cc1cccc(C)c1NC(=O)C1CC(=O)N(C(C)C)C1 (configuration not stated)	BoNT F protease 35.0 | BoNT-A LC CP1 inactive | BoNT-F LC CP1 inactive | Anthrax LF CP1 inactive
O=C(NCc1cccs1)C1CCN(c2nc3ccccc3o2)CC1	none
CCOC(=O)c1c(NC(=O)Nc2ccc(Cl)cc2)sc(C)c1C	Anthrax LF prot 41.4, Autofluor counter 27117 | BoNT-A LC CP1 inactive | BoNT-F LC CP1 inactive | Anthrax LF CP1 inactive

Bioassay records from PubChem.
